The values that follow come from PubChem BioAssay AID2563 (Broad Institute, 2010).

Screen size: about 290,000 compounds; about 800 (0.28%) were called active. This is one part of a sample in which actives are shown more often than they occur.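 The calls were made as follows: active = fall in fluorescence gain of 50% or more versus controls, with final raw signal at or below 3038400; inconclusive = same 50% fall but final raw signal above 3038400; inactive = fall in fluorescence gain under 50%.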

For the test, the target named is CAAX prenyl protease 2 (Saccharomyces cerevisiae (strain ATCC 204508 / S288c)) (UniProt Q03530). Briefly: yeast Rce1p protease inhibitors, primary screen, biochemical, fluorescence, cell-free homogeneous (AID 2563). Particulars: yeast membranes, quenched prenylated peptide cleavage fluorescence.
Chain of CAAX prenyl protease 2 (Saccharomyces cerevisiae (strain ATCC 204508 / S288c)) (Q03530 whole entry, looked up): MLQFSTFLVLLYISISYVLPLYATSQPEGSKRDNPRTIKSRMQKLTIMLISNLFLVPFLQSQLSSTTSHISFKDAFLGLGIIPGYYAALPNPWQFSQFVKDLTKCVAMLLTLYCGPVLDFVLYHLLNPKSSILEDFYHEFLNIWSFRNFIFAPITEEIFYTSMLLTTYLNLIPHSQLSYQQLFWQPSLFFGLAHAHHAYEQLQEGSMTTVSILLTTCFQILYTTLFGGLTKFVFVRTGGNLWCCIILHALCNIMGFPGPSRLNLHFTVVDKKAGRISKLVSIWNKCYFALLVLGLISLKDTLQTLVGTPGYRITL
Take `CC(C)CN(C(=O)COC(=O)c1ccc2ccccc2c1)c1c(N)n(Cc2ccccc2)c(=O)[nH]c1=O`: the result was inactive. On to `COc1ccc(NS(=O)(=O)c2ccc(C)c(C(=O)NCC(c3cccs3)N3CCOCC3)c2)cc1` (stereo not drawn), for which the outcome was inactive. To `CN(C)c1ccc(C2Nc3ccccc3C(=O)N2NS(=O)(=O)c2ccccc2)cc1` (stereo not drawn) belongs “inactive”; to `CC(=O)NN1C(=O)c2ccccc2NC1c1ccccc1` (stereo not drawn), “active”. For `CCOC(=O)NN1C(=O)c2ccccc2NC1c1cccc(O)c1` (stereo not drawn), the call was inactive. As for `COCCn1c(SC(C)C(=O)NC2CC2)nnc1-c1cccc(C)c1` (stereo not drawn), the call was inactive. On to `CC(C)(C)S(=O)(=O)c1ccccc1-c1noc(-c2ccccc2)c1C(N)=O`, for which the call was inactive. To `CCn1c(SC(C)C(=O)Nc2ccc(N3CCOCC3)cc2)nnc1-c1ccco1` (stereo not drawn) belongs “inactive”; to `Cc1ccc(C(=O)N/N=C/c2cccc3ccccc23)cn1`, “inactive”; to `CCCCCN(C(=O)CCC(=O)OCC(=O)NC1CCC(C)CC1)c1c(N)n(CCCC)c(=O)[nH]c1=O` (stereo not drawn), “inactive”.

Consider `COc1ccc(C)cc1S(=O)(=O)Nc1cc2c3c(c1)CCC(=O)N3CCC2`, for which the outcome was inactive. As for `CCCc1cc(=O)[nH]c(SCC(=O)c2c(N)n(CC(C)C)c(=O)n(C)c2=O)n1`, the call was inactive. For the compound `O=C(CN1C(=O)NC2(CCCC2)C1=O)OCCOc1ccc(F)cc1`, the result was inactive.

For the compound `CCN1CCN(c2ccc(S(=O)(=O)N3CCCCC3)cc2NC(=O)c2cccc(NC(C)=O)c2)CC1`, the outcome was inactive.

As to `Cc1onc(-c2ccccc2Cl)c1C(=O)N(Cc1ccc(N(C)C)cc1)C(C)C`, the result was inactive. With `CCc1noc(C)c1C(=O)Nc1nc2ccc(OC)cc2s1` the entry was “inactive”; with `COC(C[C@@H](O)C[C@@H](O)[C@H](C)OCc1ccccc1)OC`, “inactive”; with `COC(C[C@H](O)CC(=O)[C@@H](C)OCc1ccccc1)OC`, “inactive”. Turning to `COC(C[C@@H](O)C[C@H](O)[C@H](C)OCc1ccccc1)OC`, the outcome was active. To `Cc1ccc2nnn(Cc3cccc(C(C)(C)C)c3O)c2c1` belongs “inactive”. With `Cc1ccc2nc(NC(=O)CSc3nc(=O)n(CCCN(C)C)c4c3CCC4)sc2c1` the entry was “inactive”. With `O=C(NCC(=O)N1CCCC(C(F)(F)F)C1)c1ccccc1F` (stereo not drawn) the entry was “inactive”; with `Cc1nc(N2CCOCC2)c2c(C)c(C(=O)Nc3ccc(C(F)(F)F)cc3)sc2n1`, “active”; with `Cc1nc(N2CCN(c3ccccn3)CC2)c2c(C)c(C(=O)Nc3ccc(F)cc3)sc2n1`, “inactive”.

On to `Cc1nc(N2CCN(c3ccccn3)CC2)c2c(C)c(C(=O)Nc3ccc(F)c(Cl)c3)sc2n1`, for which the outcome was inactive. Turning to `Cc1c(C)n2c(SCC(=O)N3CCCC3)nnc2[nH]c1=O`, the outcome was inactive. To `Cc1cc(/C=N/n2cnnc2)c(C)n1-c1ccc2ncccc2c1` belongs “inactive”; to `Cc1nn(C)cc1C(=O)c1ccccc1`, “inactive”; to `Cc1cccc([C@@H]2[C@@H]3C(=O)N(Cc4ccccc4)C(=O)[C@@H]3[C@]3(Cc4ccc(Cl)cc4)C(=O)N(c4cccc(Cl)c4)C(=O)N23)c1`, “inactive”.

Turning to `C=CCNC(=O)C1CC2c3ccccc3C1c1ccccc12` (stereo not drawn), the result was inactive.

Consider `CC(=O)c1c(C)oc2ccc(NS(=O)(=O)c3ccc(C(=O)O)cc3)cc12`, for which the call was active. `COc1ccc(S(=O)(=O)Nc2ccc3oc(C)c(C(C)=O)c3c2)cc1`: the compound was classed as inactive. With `CC(=O)c1c(C)oc2ccc(NS(=O)(=O)c3ccccc3)cc12` the entry was “inactive”. With `COc1ccccc1CNC(=O)COn1nnc2ccc(S(=O)(=O)N3CCOCC3)cc21` the entry was “inactive”. With `CCc1cccc(NC(=O)COC(=O)C2CCN(c3ccc(C(F)(F)F)cn3)CC2)c1`, the result was inactive. With `O=C(NCC(c1cccs1)N1CCOCC1)c1cc(Cl)ccc1[N+](=O)[O-]` (stereo not drawn) the entry was “inactive”; with `Cc1ccc(S(=O)(=O)N2CCC(C(=O)NCCC3=CCCCC3)CC2)cc1C`, “inactive”; with `O=C(CCC(=O)c1cccs1)Nc1nc2ccccc2s1`, “inactive”. With `CC12CCC(=O)N1C(C(=O)Nc1ccc(F)c(F)c1F)CS2` (stereo not drawn) the entry was “inactive”.

For the compound `COc1cc2ccccc2cc1C(=O)N1CCOCC1`, the call was inactive. To `COc1ccc(S(=O)(=O)NCc2cccnc2)cc1NC(=O)c1ccc(C)cc1` belongs “inactive”. Regarding `COc1ccc(/C=N/NC(=O)c2ccccc2)cc1OS(=O)(=O)c1ccccc1`, the outcome was inactive. For `COc1ccc(/C=N/NC(=O)c2ccc(Cl)cc2)cc1COC(C)=O`, the compound was called active. To `COc1cccc(OCc2cc(/C=N/NC(=O)c3nc(Cl)c(Cl)c(N)c3Cl)ccc2OC)c1` belongs “inactive”; to `CCOC(=O)N1CCN(C(=O)c2ccccc2SCC(=O)NCC2CCCCC2)CC1`, “inactive”. With `COc1ccccc1C(CNC(=O)c1cccc(NS(=O)(=O)c2ccc(Br)cc2)c1)N(C)C` (stereo not drawn) the entry was “inactive”; with `CCOc1ccc(CCNC(=O)CN2C(=O)NC3(CCc4ccccc43)C2=O)cc1OCC` (stereo not drawn), “inactive”; with `COc1ccccc1NC(=O)C(C)OC(=O)c1ccc(-n2cnnn2)cc1` (stereo not drawn), “inactive”. To `COc1ccc(C(=NN)c2ccc(OC)cc2)cc1` belongs “inactive”; to `CCCCn1c(N)c(N(Cc2ccccc2OC)C(=O)COc2cc(C)ccc2Cl)c(=O)[nH]c1=O`, “inactive”; to `COc1ccc(NC(=O)CN(C)C(=O)c2n[nH]c3ccccc23)cc1`, “inactive”.

On to `CCN(CC)c1ccc(S(=O)(=O)N2CCCCC2)cc1NC(=O)C1=COCCO1`, for which the compound was called inactive. To `CCCCn1c(N)c(N(CC(C)C)C(=O)c2cnc(C)cn2)c(=O)[nH]c1=O` belongs “inactive”; to `Cc1cccc(N(Cc2ccccc2)C(=O)c2cc(S(=O)(=O)N3CCOCC3)ccc2F)c1`, “inactive”. On to `Cc1ccc(C)c(NC(=O)COC(=O)Cn2c(C)csc2=O)c1`, for which the result was inactive. With `COc1ccc(-c2ccc3nnc(SCC(=O)Nc4ccc(NC(C)=O)cc4)n3n2)cc1` the entry was “inactive”.

Turning to `COc1ccc(C2CC(c3ccccc3)=NN2C(=O)c2ccc(Cl)c([N+](=O)[O-])c2)cc1` (stereo not drawn), the result was active. With `COc1ccc(C2CC(c3ccc([N+](=O)[O-])cc3)=NN2C(C)=O)cc1` (stereo not drawn) the entry was “inactive”.

Regarding `COc1ccc(C2=NN(C(=O)c3cccnc3)C(c3ccccc3)C2)cc1` (stereo not drawn), the compound was called inactive. Take `COc1ccc(S(=O)(=O)NCC(c2ccco2)N2CCOCC2)cc1` (stereo not drawn): the compound was called inactive. Turning to `CCn1cc(C(=O)NCCO)c(=O)c2cc(F)c(N3CCN(C)CC3)cc21`, the result was active. For `CCCCNC(=O)c1cn(CC)c2cc(N3CCN(C(=O)c4ccco4)CC3)c(F)cc2c1=O`, the compound was classed as inactive. To `CN1CCN(c2cc3c(cc2F)c(=O)c(C(=O)O)cn3CCF)CC1` belongs “inactive”.
